PHOSPHO1 inh = PubChem AID 1565; Phosphoethanolamine/phosphocholine phosphatase (Homo sapiens), Q8TCT1; recombinant PHOSPHO1, absorbance phosphatase assay; inhibition, % at 13.3 µM; actives 1.1% (n = 290,000); in the data active = inhibition above about 60%
Target sequence (Q8TCT1 whole entry, looked up): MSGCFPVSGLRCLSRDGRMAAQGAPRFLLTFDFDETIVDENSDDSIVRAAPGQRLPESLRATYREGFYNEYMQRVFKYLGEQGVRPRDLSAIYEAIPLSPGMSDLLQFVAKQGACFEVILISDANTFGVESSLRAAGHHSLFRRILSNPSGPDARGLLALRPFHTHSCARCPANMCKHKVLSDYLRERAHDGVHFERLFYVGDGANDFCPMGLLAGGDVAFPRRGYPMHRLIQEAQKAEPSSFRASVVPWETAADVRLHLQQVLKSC
ALR inh = inhibitors of human ALR sulfhydryl oxidase, primary screen, biochemical, H2O2 detection, HRP-luminol luminescence, single point | actives 3.8% (n = 290,000) | purified ALR, DTT oxidation | FAD-linked sulfhydryl oxidase ALR (Homo sapiens), P55789 | inhibition, % (no concentration beside the values);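 active = mean replicate inhibition above about 79%, with every replicate also reaching it, limit read from the data; inconclusive = only one of the two criteria met; inactive = mean below limit and not every replicate reaching it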
Target sequence (P55789 whole entry, looked up): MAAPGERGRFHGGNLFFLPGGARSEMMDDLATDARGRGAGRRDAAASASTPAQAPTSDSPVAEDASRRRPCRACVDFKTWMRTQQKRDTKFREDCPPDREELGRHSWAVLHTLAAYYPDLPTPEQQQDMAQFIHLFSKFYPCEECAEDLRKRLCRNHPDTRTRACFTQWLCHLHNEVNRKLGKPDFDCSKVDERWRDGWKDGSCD
PfGluPho inh = PfG6PD enzyme inhibitors, primary screen, biochemical, fluorescence intensity, uHTS; glucose-6-phosphate dehydrogenase-6-phosphogluconolactonase (Plasmodium falciparum 3D7); PfGluPho enzyme, NADPH resazurin-diaphorase fluorescence; inhibition, % at 20 µM; actives 0.78% (n = 350,000); AID 504690, 2011;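 active = inhibition reaching at least a set limit at 20 µM in the primary screen, cut at about 59% in these data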
M18AAP inhibitor = PfM18AAP inhibitors, malaria aminopeptidase, primary screen, biochemical, QFRET, recombinant enzyme; M18 aspartyl aminopeptidase (Plasmodium falciparum 3D7); H-Glu-NHMec fluorogenic cleavage; inhibition, % at 7.35 µM; actives 1.2% (n = 290,000); AID 1822, 2009;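 active = inhibition above the campaign mean inhibition over all tested compounds plus 3 SD, cut at about 28% in these data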
Cardio protect = cardioprotection against H2O2-induced cell death, primary screen, uHTS, H9c2 cells, ATPLite luminescence. protection from H2O2 cell death, % at 20 µM. AID 588492, 2011. H9c2 cardiomyocytes, H2O2 injury protection, 2 h. actives 0.63% (n = 360,000);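 active = compounds giving at least 50% protection of heart cells from peroxide-induced death in the single-dose screen, raw or plate-pattern-corrected value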
Of the large screens only hits and unclear results are named; the others gave an inactive call. This is a sample that favours compounds with a hit; in the whole collection about 5.6% have one here.

Cc1nnc(SCC(=O)NNC(=O)c2ccccc2)n1Cc1ccccc1	none (no result: PHOSPHO1 inh, M18AAP inhibitor)
Cc1ccc(NC2CCCN(C(=O)c3cn4cccc(C)c4n3)C2)cc1C (stereo unspecified)	ALR inh 99
COc1ccc(-c2csc(C(O)c3ccc(F)cc3)n2)cc1OC (stereo unspecified)	none (no result: PHOSPHO1 inh, ALR inh, PfGluPho inh, M18AAP inhibitor)
Cc1c(O)ccc2c3c(c(=O)oc12)CCC(C)C3 (stereo unspecified)	Cardio protect 51.9
CCn1c(-c2csc(-c3ccccc3)n2)n[nH]c1=S	none
Cc1ccc(Nc2cc(C)c3ccc(O)cc3n2)cc1C	ALR inh 88
CCN1CCN(C(c2ccc(OC)cc2)c2nnnn2Cc2ccc3c(c2)OCO3)CC1 (stereo unspecified)	none (no result: ALR inh)
CCCCSCCCNC(=S)Nc1ccccc1C	ALR inh 77
CC(C)n1cc(/C=N/Nc2ccc(Cl)c(C(=O)O)c2)c2ccccc21	ALR inh inconclusive (no result: PfGluPho inh)
O=C(NC(=S)N1CCN(c2ccc(O)cc2)CC1)c1ccco1	ALR inh 99.0 (no result: PHOSPHO1 inh, M18AAP inhibitor)
COCCNC(=O)/C(C#N)=C/c1ccc(O)cc1	ALR inh 87
NC(=Nc1nc(-c2ccccn2)cc2ccccc12)c1ccccn1	none (no result: PHOSPHO1 inh, ALR inh, M18AAP inhibitor)
O=S(=O)(c1ccc(Cl)nc1)N1CCC(Cc2ccccc2)CC1	ALR inh 99 (no result: PHOSPHO1 inh, M18AAP inhibitor)
C=CCN([C@@H](CC(C)C)C(=O)OC)S(=O)(=O)N(CC=C)[C@@H](CC(C)C)C(=O)OC	none (no result: PHOSPHO1 inh, M18AAP inhibitor)
CC(=O)c1cc(CC=C(C)C)c(O)cc1O	ALR inh 83
NC1=NC[C@H](Cc2ccc(O)cc2)N1CC1CCCCC1	ALR inh 89.6 (no result: M18AAP inhibitor)
CCCNC(=O)C1(CC2CC(c3ccccc3)=NO2)CCN(C(=O)Cc2ccc(F)cc2)CC1 (stereo unspecified)	none (no result: PHOSPHO1 inh, M18AAP inhibitor)
Cn1c(=O)n(C)c2cc(N3CCCCC3)c(NC(=O)c3ccccc3)cc21	none
CCn1c(SCC(=O)NC2CCCC2)nc2c(c1=O)SCC2	none (no result: PHOSPHO1 inh, ALR inh, M18AAP inhibitor)
COc1ccc(N2C(=NC(=O)C3CCCCC3)SC3CS(=O)(=O)CC32)c(OC)c1 (stereo unspecified)	none
NC(=S)N/N=C/c1ccc(C23CC4CC(CC(C4)C2)C3)cc1	none (no result: Cardio protect)
CC(=O)Nc1cccc(NC(=O)c2cc(-c3ccccn3)nc3ccc(Cl)cc23)c1	none
COc1ccc(CN(CC2CCCO2)S(=O)(=O)c2ccc(C(=O)O)cc2)cc1OC (stereo unspecified)	PHOSPHO1 inh 97
O=S(=O)(c1ccc(Cl)cc1)N1CCSC1c1ccco1 (stereo unspecified)	PHOSPHO1 inh 68
COc1cc(C(=O)/C=C/c2cccnc2)ccc1O	ALR inh 100
COC(=O)c1ccc(COc2ccc(C=O)cc2)o1	none
COC(=O)c1cc(Cl)cc(Cl)c1OS(=O)(=O)N(C)C	ALR inh 98.9
CCOc1cc(NC(=S)Nc2ccc(Cl)cc2)c(OCC)cc1NC(C)=O	M18AAP inhibitor 31.0
COc1ccc(-c2nc(CSCC(=O)NC3CCCC3)c(C)o2)cc1OC	ALR inh 99
C/C(=N\Nc1ccc(S(=O)(=O)N2CCCCC2)cn1)c1ccc(O)cc1	ALR inh 91 (no result: PHOSPHO1 inh, M18AAP inhibitor)
O=C(CSc1nc2ccccc2n1CCc1ccccc1)NC1CC1	none
COc1ccc(C(=O)/C=C/c2ccc(OCc3ccccc3)cc2)cc1CSCC(=O)O	ALR inh 99
CCN1C(=O)N(C)[C@@H](c2ccccc2)C(C(C)=O)=C1C	none (no result: PHOSPHO1 inh, M18AAP inhibitor)
CCCCCN(C(=O)CCC(=O)OCC(=O)c1cccc(OC)c1)c1c(N)n(CCCC)c(=O)[nH]c1=O	none
COc1ccc2sc(NC(=O)c3ccco3)nc2c1	PHOSPHO1 inh 96
O=C(CCCCCNC(=O)c1ccccc1)N/N=C/c1ccc(O)cc1O	none
O=C(Nc1ccccc1N1CCCCC1)c1ccco1	ALR inh 96.8
O=C(COC(=O)c1cccc(F)c1)Nc1ccc(Cl)cn1	none (no result: PHOSPHO1 inh, M18AAP inhibitor)
CCCCN1CC(N(C)CCN(C)C)CS1(=O)=O (stereo unspecified)	none (no result: PHOSPHO1 inh, ALR inh, PfGluPho inh, M18AAP inhibitor)
Cc1ccc(S(=O)(=O)N2CCOCC2)cc1NC(=O)COC(=O)COc1cccc2c1OC(C)(C)C2	none (no result: PHOSPHO1 inh, M18AAP inhibitor)
O=C(CSc1ncc(-c2ccc(F)cc2)[nH]1)Nc1cccc(O)c1	ALR inh 99
COc1cc2c(cc1OC)C(COc1ccc3c(C)cc(=O)oc3c1)N(C(=O)c1ccco1)CC2 (stereo unspecified)	Cardio protect 58
Cc1nc(N)sc1C(=O)N/N=C/c1c[nH]c2ccccc12	ALR inh 90.6
CN(C(=O)CCCN1C(=O)c2ccccc2C1=O)C1CCCCC1	none (no result: PHOSPHO1 inh, ALR inh, M18AAP inhibitor)
CCCCCCOC(=O)Sc1nc2ccccc2o1	PHOSPHO1 inh 86
CC(OC(=O)CCc1nc2ccccc2c(=O)[nH]1)C(=O)NC1CCCC1 (stereo unspecified)	Cardio protect 55
C/C(=N\Nc1ccccn1)c1ccc(OC(F)F)cc1	ALR inh 89.0
OCCOCCn1c(C(CO)Nc2nc(-c3ccc(Cl)cc3)cs2)nc2ccccc21 (stereo unspecified)	ALR inh 95 (no result: PHOSPHO1 inh, M18AAP inhibitor)
O=C(COC(=O)c1c(F)cccc1F)NC(=O)NCc1ccccc1	none (no result: PHOSPHO1 inh, ALR inh, M18AAP inhibitor)
COC(=O)[C@]1(CC(C)C)N[C@H](c2ccc(-c3ccc(F)cc3)c(OC)c2)[C@@H]2C(=O)N(C)C(=O)[C@@H]21	none (no result: PHOSPHO1 inh, M18AAP inhibitor)
C=CCn1sc(=N)c(C#N)c1N	ALR inh 99
Cc1cc(Nc2ccccc2)n(-c2ccccc2)n1	ALR inh 98
CCCc1nnc(SCc2ccc(C(=O)OC)o2)n1N	none
S=c1nc(NCc2cccc(Cl)c2)c2ccccc2[nH]1	none (no result: ALR inh)
CN1C(=O)NC(c2ccccc2[N+](=O)[O-])C2=C1CCCC2=O (stereo unspecified)	none
CC1=NN(C(N)=S)C(=O)C1N=Nc1ccccc1C(=O)O (stereo unspecified)	PHOSPHO1 inh 61.5
S=c1[nH]nc(-c2ccc3ccccc3n2)n1-c1ccc2ncccc2c1	PHOSPHO1 inh 74 (no result: ALR inh)
O=C(NNS(=O)(=O)c1ccc(F)cc1)c1cc2ccccc2cc1O	ALR inh 98
CC1CCCN(C(=O)COc2ccc(-c3ccccc3)cc2)C1 (stereo unspecified)	none
CN1CCN(C(=O)c2ccccc2Nc2ccc(SC(F)F)cc2)CC1	ALR inh inconclusive
O=S(=O)(Nc1ccc(N2CCCCC2)cc1)c1ccc(F)cc1	ALR inh 98
C=CCN1C(=O)c2ccc(C(=O)N(C)CC(=O)Nc3cccc(F)c3)cc2C1=O	none
COc1ccc(N2CCN(CC(=O)N3N=CCC3c3ccccc3)CC2)cc1 (stereo unspecified)	ALR inh 84
Cc1cc(=O)[nH]c(N=N/C(=N/Nc2ccccc2C)c2ccccc2)n1	PHOSPHO1 inh 92, Cardio protect 60
Cc1cc(C)c2c(=O)n(-c3ccccc3)[nH]c2n1	ALR inh 99
